Reference: PubChem BioAssay (NCATS)
Records with an inconclusive call do not appear. The source made the active and inactive calls. Calls follow the shape of the dose curve; as a rule, active = well fitted inhibition curve with a large enough effect; inconclusive = small, poorly fitted or top-dose-only effect; inactive = flat fitted curve, though single readings scatter.

Columns and labels:
Experiment in all cases: qHTS profiling for inhibitors of Plasmodium falciparum proliferation (AID 504749); also: nearly all actives have a fitted effect of over 60% in size
3D7 = conditions: P. falciparum in erythrocytes, SYBR Green DNA, 72 h; series mostly up to 28.7 µM
How it was run: (§1)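 Each compound contacts P. falciparum-infected red blood cells for 72 h at 37 C; lysis buffer (Tris, EDTA, saponin, Triton X, SYBR Green I) is added and fluorescence measured next morning; values normalized to controls.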

CP185 = conditions: P. falciparum in erythrocytes, SYBR Green DNA, 72 h; series mostly up to 28.7 µM
How it was run: as §1

CP194 = conditions: P. falciparum in erythrocytes, SYBR Green DNA, 72 h; series mostly up to 28.7 µM
How it was run: as §1

CP201 = conditions: P. falciparum in erythrocytes, SYBR Green DNA, 72 h; series mostly up to 28.7 µM
How it was run: as §1

CP237 = conditions: P. falciparum in erythrocytes, SYBR Green DNA, 72 h; series mostly up to 28.7 µM
How it was run: as §1

CP238 = conditions: P. falciparum in erythrocytes, SYBR Green DNA, 72 h; series mostly up to 28.7 µM
How it was run: as §1

CP262 = conditions: P. falciparum in erythrocytes, SYBR Green DNA, 72 h; series mostly up to 28.7 µM
How it was run: as §1

CP265 = conditions: P. falciparum in erythrocytes, SYBR Green DNA, 72 h; series mostly up to 12.8 µM
How it was run: as §1

CP266 = conditions: P. falciparum in erythrocytes, SYBR Green DNA, 72 h; series mostly up to 12.8 µM
How it was run: as §1

CP268 = conditions: P. falciparum in erythrocytes, SYBR Green DNA, 72 h; series mostly up to 28.7 µM
How it was run: as §1

CP286 = conditions: P. falciparum in erythrocytes, SYBR Green DNA, 72 h; series mostly up to 28.7 µM
How it was run: as §1

CP305 = conditions: P. falciparum in erythrocytes, SYBR Green DNA, 72 h; series mostly up to 28.7 µM
How it was run: as §1

DIV30 = conditions: P. falciparum in erythrocytes, SYBR Green DNA, 72 h; series mostly up to 28.7 µM
How it was run: as §1

ECU = conditions: P. falciparum in erythrocytes, SYBR Green DNA, 72 h; series mostly up to 28.7 µM
How it was run: as §1

GB4 = conditions: P. falciparum in erythrocytes, SYBR Green DNA, 72 h; series mostly up to 28.7 µM
How it was run: as §1

HB3 = conditions: P. falciparum in erythrocytes, SYBR Green DNA, 72 h; series mostly up to 28.7 µM
How it was run: as §1

P94_40 = conditions: P. falciparum in erythrocytes, SYBR Green DNA, 72 h; series mostly up to 28.7 µM
How it was run: as §1

PAD = conditions: P. falciparum in erythrocytes, SYBR Green DNA, 72 h; series mostly up to 28.7 µM
How it was run: as §1

PC26 = conditions: P. falciparum in erythrocytes, SYBR Green DNA, 72 h; series mostly up to 28.7 µM
How it was run: as §1

TAB109 = conditions: P. falciparum in erythrocytes, SYBR Green DNA, 72 h; series mostly up to 12.8 µM
How it was run: as §1

Measured: Potency

C[C@]12CC[C@H]3[C@@H](CCC4=CC(=O)CC[C@@]43C)[C@@H]1CC[C@@H]2O
inactive: all assays above
